The campaign covered roughly 5,500 compounds. About 2,000 (36%) were called active. Roughly 18% stayed inconclusive and do not appear here. Cut-off read from the data, not from the text of the source: active = normalized growth mostly below about 0.91 (no sharp cut-off); inconclusive = no clear call, values can overlap the other calls; inactive = mostly above about 0.92. The list shows a part of the results.
Assay: chemical genetic growth profiling, strain panel (AID 1159580);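 note: tested at 20 µM; growth read once vehicle control cultures reached saturation at 30 °C; 1 = growth at the plate median or of vehicle wells; lower values mean less growth of the strain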
Details: growth OD

Measured: normalized growth

c1coc(CNc2ncnc3nc[nH]c23)c1
inactive: S. cerevisiae deletion strains, locus YJR075W, strain HOC1, stronger effect = lower value 1 | S. cerevisiae deletion strains, locus YKL009W, strain mrt4, stronger effect = lower value 1.03 | S. cerevisiae deletion strains, locus YKL068W, stronger effect = lower value 0.979 | S. cerevisiae deletion strains, locus YKL085W, strain MDH1 (second series), stronger effect = lower value 1.01 | S. cerevisiae deletion strains, locus YKL085W, strain MDH1, stronger effect = lower value 1.01 | S. cerevisiae deletion strains, locus YKL160W, strain elf1, stronger effect = lower value 1.02 | S. cerevisiae deletion strains, locus YKL190W, strain CNB1, stronger effect = lower value 0.994 | S. cerevisiae deletion strains, locus YKR001C, strain vps1, stronger effect = lower value 1 | S. cerevisiae deletion strains, locus YKR026C, strain gcn3, stronger effect = lower value 0.999 | S. cerevisiae deletion strains, locus YKR091W, strain srl3, stronger effect = lower value 0.994 | S. cerevisiae deletion strains, locus YLL001W, strain dnm1, stronger effect = lower value 1.01 | S. cerevisiae deletion strains, locus YLL026W, stronger effect = lower value 0.999 | S. cerevisiae deletion strains, locus YLL041C, strain sdh2, stronger effect = lower value 0.997 | S. cerevisiae deletion strains, locus YLR027C, strain aat2, stronger effect = lower value 1 | S. cerevisiae deletion strains, locus YLR039C, strain RIC1, stronger effect = lower value 1.01 | S. cerevisiae deletion strains, locus YLR058C, strain SHM2, stronger effect = lower value 1 | S. cerevisiae deletion strains, locus YLR102C, strain apc9, stronger effect = lower value 0.989 | S. cerevisiae deletion strains, locus YLR113W, strain HOG1, stronger effect = lower value 0.993 | S. cerevisiae deletion strains, locus YLR221C, strain rsa3, stronger effect = lower value 0.975 | S. cerevisiae deletion strains, locus YLR258W, strain gsy2, stronger effect = lower value 0.996 | S. cerevisiae deletion strains, locus YLR262C, strain YPT6 (second series), stronger effect = lower value 0.977 | S. cerevisiae deletion strains, locus YLR262C, strain YPT6, stronger effect = lower value 0.981 | S. cerevisiae deletion strains, locus YLR268W, strain sec22, stronger effect = lower value 0.97 | S. cerevisiae deletion strains, locus YLR320W, strain mms22, stronger effect = lower value 1 | S. cerevisiae deletion strains, locus YLR330W, strain CHS5, stronger effect = lower value 0.994 | S. cerevisiae deletion strains, locus YLR342W, strain FKS1 (second series), stronger effect = lower value 1.02 | S. cerevisiae deletion strains, locus YLR342W, strain FKS1, stronger effect = lower value 1.01 | S. cerevisiae deletion strains, locus YLR357W, strain rsc2, stronger effect = lower value 0.98 | S. cerevisiae deletion strains, locus YLR370C, strain arc18, stronger effect = lower value 0.993 | S. cerevisiae deletion strains, locus YLR371W, strain rom2, stronger effect = lower value 0.99 | S. cerevisiae deletion strains, locus YLR384C, strain iki3, stronger effect = lower value 1 | S. cerevisiae deletion strains, locus YLR418C, strain cdc73, stronger effect = lower value 1 | S. cerevisiae deletion strains, locus YML016C, strain PPZ1, stronger effect = lower value 1 | S. cerevisiae deletion strains, locus YML032C, strain rad52, stronger effect = lower value 0.993 | S. cerevisiae deletion strains, locus YML120C, strain ndi1, stronger effect = lower value 0.992 | S. cerevisiae deletion strains, locus YML124C, strain tub3, stronger effect = lower value 1 | S. cerevisiae deletion strains, locus YMR058W, strain fet3, stronger effect = lower value 0.998 | S. cerevisiae deletion strains, locus YMR078C, strain ctf18, stronger effect = lower value 0.994 | S. cerevisiae deletion strains, locus YMR125W, strain sto1, stronger effect = lower value 0.974 | S. cerevisiae deletion strains, locus YMR129W, stronger effect = lower value 0.988 | S. cerevisiae deletion strains, locus YMR205C, strain PFK2, stronger effect = lower value 1 | S. cerevisiae deletion strains, locus YMR223W, strain ubp8, stronger effect = lower value 1.02 | S. cerevisiae deletion strains, locus YMR231W, strain pep5, stronger effect = lower value 0.991 | S. cerevisiae deletion strains, locus YMR263W, strain SAP30, stronger effect = lower value 0.986 | S. cerevisiae deletion strains, locus YMR307W, strain GAS1, stronger effect = lower value 1.11 | S. cerevisiae deletion strains, locus YNL067W, strain RPL9B, stronger effect = lower value 0.983 | S. cerevisiae deletion strains, locus YNL071W, strain lat1, stronger effect = lower value 0.999 | S. cerevisiae deletion strains, locus YNL128W, strain TEP1, stronger effect = lower value 0.99 | S. cerevisiae deletion strains, locus YNL153C, strain GIM3, stronger effect = lower value 0.991 | S. cerevisiae deletion strains, locus YNL183C, strain NPR1, stronger effect = lower value 0.914 | S. cerevisiae deletion strains, locus YNL209W, strain ssb2, stronger effect = lower value 0.986 | S. cerevisiae deletion strains, locus YNL233W, strain BNI4, stronger effect = lower value 1.01 | S. cerevisiae deletion strains, locus YNL248C, strain rpa49, stronger effect = lower value 0.989 | S. cerevisiae deletion strains, locus YNL250W, strain rad50, stronger effect = lower value 0.995 | S. cerevisiae deletion strains, locus YNL271C, strain bni1, stronger effect = lower value 0.988 | S. cerevisiae deletion strains, locus YNL298W, strain CLA4, stronger effect = lower value 1 | S. cerevisiae deletion strains, locus YNL307C, strain MCK1, stronger effect = lower value 0.995 | S. cerevisiae deletion strains, locus YNL322C, strain KRE1 (second series), stronger effect = lower value 0.992 | S. cerevisiae deletion strains, locus YNL322C, strain KRE1, stronger effect = lower value 0.987 | S. cerevisiae deletion strains, locus YNR049C, strain mso1, stronger effect = lower value 0.999 | S. cerevisiae deletion strains, locus YNR052C, strain pop2, stronger effect = lower value 0.993 | S. cerevisiae deletion strains, locus YOL006C, strain TOP1, stronger effect = lower value 0.981 | S. cerevisiae deletion strains, locus YOL012C, strain htz1 0.989 | S. cerevisiae deletion strains, locus YOL147C, strain pex11, stronger effect = lower value 0.999 | S. cerevisiae deletion strains, locus YOR001W, strain rrp6, stronger effect = lower value 1.01 | S. cerevisiae deletion strains, locus YOR061W, strain CKA2, stronger effect = lower value 1 | S. cerevisiae deletion strains, locus YOR069W, strain VPS5, stronger effect = lower value 1 | S. cerevisiae deletion strains, locus YOR070C, strain gyp1, stronger effect = lower value 1 | S. cerevisiae deletion strains, locus YOR080W, strain dia2, stronger effect = lower value 0.995 | S. cerevisiae deletion strains, locus YOR083W, strain WHI5, stronger effect = lower value 1 | S. cerevisiae deletion strains, locus YOR106W, strain vam3, stronger effect = lower value 1 | S. cerevisiae deletion strains, locus YOR136W, strain idh2, stronger effect = lower value 0.996 | S. cerevisiae deletion strains, locus YOR144C, strain elg1, stronger effect = lower value 0.99 | S. cerevisiae deletion strains, locus YOR184W, strain ser1, stronger effect = lower value 0.997 | S. cerevisiae deletion strains, locus YOR231W, strain MKK1, stronger effect = lower value 0.998 | S. cerevisiae deletion strains, locus YOR265W, strain rbl2, stronger effect = lower value 0.996 | S. cerevisiae deletion strains, locus YOR270C, strain vph1, stronger effect = lower value 0.99 | S. cerevisiae deletion strains, locus YOR290C, strain snf2, stronger effect = lower value 0.991 | S. cerevisiae deletion strains, locus YOR316C, strain cot1, stronger effect = lower value 0.989 | S. cerevisiae deletion strains, locus YPL051W, strain arl3, stronger effect = lower value 0.996 | S. cerevisiae deletion strains, locus YPL055C, strain LGE1, stronger effect = lower value 0.978 | S. cerevisiae deletion strains, locus YPL078C, strain atp4, stronger effect = lower value 1.01 | S. cerevisiae deletion strains, locus YPL106C, strain sse1, stronger effect = lower value 0.995 | S. cerevisiae deletion strains, locus YPL240C, strain hsp82, stronger effect = lower value 1.02 | S. cerevisiae deletion strains, locus YPL241C, strain CIN2, stronger effect = lower value 1 | S. cerevisiae deletion strains, locus YPL256C, strain CLN2, stronger effect = lower value 0.965 | S. cerevisiae deletion strains, locus YPR119W, strain clb2, stronger effect = lower value 0.999 | S. cerevisiae deletion strains, locus YPR141C, strain kar3, stronger effect = lower value 0.981 | S. cerevisiae deletion strains, locus YPR163C, strain tif3, stronger effect = lower value 1 | S. cerevisiae deletion strains, locus YPR167C, strain met16, stronger effect = lower value 0.99 | S. cerevisiae deletion strains, strain wtn01, stronger effect = lower value 0.986 | S. cerevisiae strains, strain wild type, stronger effect = lower value 0.999

Source: PubChem BioAssay AID1159580 (chemical genetic matrix, 2015)
